Assay outcomes (PubChem)
ROC1-CUL1 inh: human ROC1-CUL1 E3 ligase inhibition | P62877+Q13616 | in vitro K48 di-Ub FRET, acceptor:donor ratio, 45 min | inhibition, % at 10 µM | hit rate 0.6% among 140,000 | AID 1347404; in the data active = inhibition above about 25%
* marks the source's active call; other numbers are inactive results. This excerpt belongs to a sample that is enriched for hits.

SMILES	ROC1-CUL1 inh
CCC1(NC)C(=O)c2ccccc2C1=O	-4
CCN=C1CC=CC=C(C(=O)/C=C/c2cccc(OC)c2OC)C1=O	-3
COc1ccc(-c2ccc(/C=C(/C#N)S(=O)(=O)c3ccccc3)o2)cc1	29*
Cc1ccc(/C=C2\SC(=Nc3ccc(C)c(C)c3)NC2=O)o1	-5
CCCC(=O)N1CCN(S(=O)(=O)c2ccc(C(C)(C)C)cc2)CC1	4
Cc1ccc(OCCCOc2ccc(Br)cc2/C=C2\C(=O)NN(c3ccccc3)C2=O)cc1	61*
CCc1ccc(S(=O)(=O)NCC(=O)O)cc1	7
CCOc1cc(-c2ccc(O)c(O)c2)cc(=Nc2ccc(Br)cc2)c2c(C)oc(C)c12	50*
CCOC(=O)C1=C(C)N=c2s/c(=C/c3cc(Br)c(O)c(Br)c3)c(=O)n2C1c1ccc(Cl)cc1 (stereo not given)	83*
O=C1OC(c2ccccc2)=N/C1=C\c1ccc(-c2ccc(C(=O)O)cc2)o1	13
Cc1[nH]n(-c2ccccc2)c(=O)c1C(c1cccc(OCc2ccc(Cl)cc2)c1)c1c(C)[nH]n(-c2ccccc2)c1=O	10
Cc1nnc(SCC(=O)c2ccc(Cl)c(Cl)c2)s1	-2
Cn1nnnc1Sc1ccc([N+](=O)[O-])c(Sc2nnnn2C)n1	32*
CSc1nc(Cl)cc(N2CCN(c3ccc(F)cc3)CC2)n1	-1
CC(C)NS(=O)(=O)c1ccc(-c2ccc(S(=O)(=O)NC(C)C)cc2)cc1	0
CC1=C(C#N)c2nc(N)c(C#N)c(C)c2/C1=C\c1ccc(OCc2cccc(C(=O)O)c2)cc1	98*
COCCOc1ccccc1C(=O)Nc1cc(C)cc(C)c1	-1
Cc1ccc(C2C(C(=O)c3ccc(OCc4ccccc4)c(C)c3)C(=O)C(=O)N2CCN(C)C)cc1 (stereo not given)	72*
COc1cc(OC)nc(Oc2cccc(OC)c2N)n1	4
O=C1NN(c2ccc(I)cc2)C(=O)/C1=C\c1ccccc1	3
CCN1CCN(C2(C(=O)NCc3ccccc3C)Cc3ccccc3C2)CC1	8
CCOc1cc(OCC)cc(C(=O)NC(=S)Nc2cc(C(F)(F)F)ccc2N2CCCCC2)c1	-6
CC(C)(C)C1(C)OC(=O)C(=Cc2ccc3c(c2)OCO3)C(=O)O1 (stereo not given)	3
CCCOc1ccc(C2C3=C(CCCC3=O)OC(=N)C2C#N)cc1OC (stereo not given)	-12
COC(=O)[C@H]1O[C@H](c2ccc(OC)cc2)O[C@H]1c1ccc(OC)cc1	-5
SMILES	ROC1-CUL1 inh
CCOc1cc(/C=C2\C(=O)NN(c3ccccc3)C2=O)cc(Cl)c1OCc1cccc(C)c1	38*
O=C(CSc1ccc(Cl)cc1)Nc1ccc(Cl)cc1C(F)(F)F	-1
O=C1NC(=S)N(c2cccc(Cl)c2Cl)C(=O)/C1=C/c1ccc(N2CCOCC2)cc1	29*
O=C1C(=Cc2ccc(-c3cc(Cl)ccc3Cl)o2)C(=O)N(c2ccccc2)C(=S)N1c1ccccc1	-11
O=C(Oc1ccccc1C(=O)Oc1ccccc1)c1ccccc1	2
CC(C)Cc1nnc(NC(=O)c2sc3ccccc3c2Cl)s1	-3
O=C1NN(c2cccc(F)c2)C(=O)/C1=C\c1ccccc1	-2
Cc1ccccc1NC(=O)CN1C(=O)S/C(=C\c2cccn2-c2cccc(C(=O)O)c2)C1=O	51*
CC(CNC(=O)/C=C/c1cccc(Cl)c1)NC(=O)/C=C/c1cccc(Cl)c1 (stereo not given)	-2
Cc1ccc2nc(N3C(=O)C(=O)C(C(=O)c4cc5ccccc5o4)C3c3ccccc3)sc2c1 (stereo not given)	-3
O=C1S/C(=C\c2ccc(Sc3ccccc3)o2)C(=O)N1c1ccc(Cl)cc1	-4
O=S(=O)(c1ccc(OC(F)(F)F)cc1)N1CCOCC1	-2
COc1ccc(Cl)cc1CNc1ccc(N2CCOCC2)cc1	24
CCOc1ccccc1/C=C1\SC(=Nc2ccc(C(=O)OC)cc2)N(C)C1=O	-11
Cc1cccc(N2NC(=O)/C(=C/c3ccccc3)C2=O)c1	-9
Clc1ccc2c(NCCN3CCN(CCCN4CCN(CCNc5ccnc6cc(Cl)ccc56)CC4)CC3)ccnc2c1	0
O=C1NC(=O)N(c2ccc(Cl)cc2)C(=O)/C1=C\c1c2ccccc2cc2ccccc12	6
Cc1ccccc1N1C(=O)C(=Cc2ccc(N(C)C)cc2)C(=O)N(c2ccccc2C)C1=O	-4
O=C(CSc1nc2scc(-c3ccco3)c2c(=O)n1-c1ccccc1)Nc1ccc2c(c1)OCCO2	3
O=C1NN(c2ccc(F)cc2)C(=O)/C1=C\c1ccc(F)cc1	-1
CC(=O)OC(CCN1CC2CCN1CC2)c1ccccc1 (stereo not given)	1
Cc1ccc(C(=O)NC(c2nnc(SCC(=O)Nc3c(C)cc(C)cc3C)n2C)C(C)C)cc1 (stereo not given)	1
CCOC(=O)c1c(NC(=O)c2ccc(Cl)cc2)n[nH]c1N	4
CCN1CCCC1CNCc1ccc2c(c1)OCCO2 (stereo not given)	3
Cc1c(C(=O)Nc2ccccc2)nnn1-c1ccccc1	1
SMILES	ROC1-CUL1 inh
C=CCn1c(CSc2nnc(-c3ccccc3)n2C)nnc1SCC(=O)c1ccccc1	3
CC(=O)C(C(C)=O)C1=C(Br)C(=O)C(=O)c2c(C(=O)c3ccccc3)coc21	12
CC(C)(CO)NCc1ccc(Cl)cc1	1
Cc1cccc(OCC(=O)NCC(=O)N/N=C/c2ccc(-c3ccc(C(=O)O)cc3)o2)c1	11
O=C(c1ccc(N2CCC(NCCC(c3ccccc3)c3ccco3)CC2)cc1)N1CCOCC1 (stereo not given)	-13
OC(c1ccccc1)C(Nc1ccccc1)c1ccccc1 (stereo not given)	-1
Cc1cccc(OCC(=O)N/N=C/c2cccn2-c2ccc([N+](=O)[O-])cc2)c1	-3
COc1cccc(N2C(=O)/C(=C/c3ccc(C(=O)O)cc3)SC2=S)c1	3
CS(=O)(=O)NC1CCCc2nc(-c3cccnc3)ncc21 (stereo not given)	18
COC(=O)c1ccccc1-c1ccc(/C=C2\C(=O)NN(c3ccc(Br)cc3)C2=O)o1	11
CCOc1ccc(N2C(=O)/C(=C/c3cc(C)n(C4CCCC4)c3C)C(=O)NC2=S)cc1	-4
Nc1c(C=C2C=Nc3ccccc32)c(=O)nc2sc(C(F)(F)F)nn12	-4
CCOc1c(Cl)cc(C(=O)Nc2ccccc2C(F)(F)F)cc1Cl	3
O=C1C(=O)c2c(C(=O)c3ccccc3)coc2C(Cl)=C1Cl	89*
CCCCCC1=NN(C(=O)c2ccccc2Br)C(O)(C(F)(F)F)C1 (stereo not given)	-11
O=c1c(Cl)nc(Cl)cn1-c1ccc(Cl)c(Cl)c1	32*
O=C(NC1CCCC1)c1ccc(CN2CCCCC2)cc1	-2
CCOC(=O)C1(CCc2ccccc2)CCCN(C(=O)c2ocnc2C)C1 (stereo not given)	-6
COc1ccc(C(=O)Nc2ccc3nsnc3c2)cc1OC	-9
CC(C)N1C(=O)C(C=Nc2cc(Cl)c(Cl)cc2Cl)C(=O)N(Cc2ccco2)C1=O (stereo not given)	4
Cc1sc2nc(-c3ccc(-c4ccc(C(=O)O)cc4)o3)[nH]c(=O)c2c1C	-2
Clc1ccc2c(NCCN3CCN(CCCCCCCN4CCN(CCNc5ccnc6cc(Cl)ccc56)CC4)CC3)ccnc2c1	27*
O=C(Nc1ccc(-n2cccn2)cc1)C1CCCN1Cc1cccnc1 (stereo not given)	5
O=C(O)c1ccc(C2Nc3cccc4cccc(c34)N2)cc1	93*
SC1N=C(c2ccccc2)CC(c2ccccc2)=N1	7
Cc1ccc(F)cc1NC(=O)c1ccc(C2CCCN2Cc2cnc[nH]2)s1 (stereo not given)	5
CCCCCCCC1=NN2C(=N)/C(=C/c3ccccc3C)C(=O)N=C2S1	2
